Where “and” joins values, the source holds several entries; their conditions need not be identical. Equal entries are not always repeated. Out of some 5,500 compounds screened, about 2,000 (36%) were called active. Roughly 18% stayed inconclusive and do not appear here. Rule as the data show it: active = normalized growth mostly below about 0.91 (no sharp cut-off); inconclusive = no clear call, values can overlap the other calls; inactive = mostly above about 0.92. The list shows a part of the results.
Assay: chemical genetic growth profiling, strain panel (AID 1159580);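 also: tested at 20 µM; growth read once vehicle control cultures reached saturation at 30 °C; 1 = growth at the plate median or of vehicle wells; lower values mean less growth of the strain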
Conditions: growth OD

Measured: normalized growth

CNCCC(Oc1ccc(C(F)(F)F)cc1)c1ccccc1 (stereo unspecified)
active: S. cerevisiae deletion strains, locus YLR039C, strain RIC1, active compounds read low 1.41 [resistant] | S. cerevisiae deletion strains, locus YLR262C, strain YPT6, active compounds read low 1.46 [resistant]
inactive: S. cerevisiae deletion strains, locus YJR075W, strain HOC1, active compounds read low 0.985 and 1.01 | S. cerevisiae deletion strains, locus YKL009W, strain mrt4, active compounds read low 0.959 | S. cerevisiae deletion strains, locus YKL068W, active compounds read low 1 | S. cerevisiae deletion strains, locus YKL085W, strain MDH1 (second series), active compounds read low 0.999 | S. cerevisiae deletion strains, locus YKL085W, strain MDH1, active compounds read low 0.999 | S. cerevisiae deletion strains, locus YKL160W, strain elf1, active compounds read low 0.984 | S. cerevisiae deletion strains, locus YKL190W, strain CNB1, active compounds read low 1.01 | S. cerevisiae deletion strains, locus YKR001C, strain vps1, active compounds read low 1.01 | S. cerevisiae deletion strains, locus YKR026C, strain gcn3, active compounds read low 0.983 | S. cerevisiae deletion strains, locus YKR091W, strain srl3, active compounds read low 0.991 | S. cerevisiae deletion strains, locus YLL001W, strain dnm1, active compounds read low 0.979 | S. cerevisiae deletion strains, locus YLL026W, active compounds read low 0.987 | S. cerevisiae deletion strains, locus YLL041C, strain sdh2, active compounds read low 0.988 | S. cerevisiae deletion strains, locus YLR027C, strain aat2, active compounds read low 0.99 | S. cerevisiae deletion strains, locus YLR058C, strain SHM2, active compounds read low 1.01 | S. cerevisiae deletion strains, locus YLR102C, strain apc9, active compounds read low 0.987 | S. cerevisiae deletion strains, locus YLR113W, strain HOG1, active compounds read low 1.01 | S. cerevisiae deletion strains, locus YLR221C, strain rsa3, active compounds read low 0.985 | S. cerevisiae deletion strains, locus YLR258W, strain gsy2, active compounds read low 0.99 | S. cerevisiae deletion strains, locus YLR262C, strain YPT6 (second series), active compounds read low 1.04 | S. cerevisiae deletion strains, locus YLR268W, strain sec22, active compounds read low 0.985 | S. cerevisiae deletion strains, locus YLR320W, strain mms22, active compounds read low 0.968 | S. cerevisiae deletion strains, locus YLR330W, strain CHS5, active compounds read low 1.01 | S. cerevisiae deletion strains, locus YLR342W, strain FKS1 (second series), active compounds read low 0.982 | S. cerevisiae deletion strains, locus YLR342W, strain FKS1, active compounds read low 0.988 | S. cerevisiae deletion strains, locus YLR357W, strain rsc2, active compounds read low 0.977 | S. cerevisiae deletion strains, locus YLR370C, strain arc18, active compounds read low 0.981 | S. cerevisiae deletion strains, locus YLR371W, strain rom2, active compounds read low 0.985 | S. cerevisiae deletion strains, locus YLR384C, strain iki3, active compounds read low 0.97 | S. cerevisiae deletion strains, locus YLR418C, strain cdc73, active compounds read low 0.983 | S. cerevisiae deletion strains, locus YML016C, strain PPZ1, active compounds read low 1.02 | S. cerevisiae deletion strains, locus YML032C, strain rad52, active compounds read low 0.998 | S. cerevisiae deletion strains, locus YML120C, strain ndi1, active compounds read low 0.993 | S. cerevisiae deletion strains, locus YML124C, strain tub3, active compounds read low 0.992 | S. cerevisiae deletion strains, locus YMR058W, strain fet3, active compounds read low 0.99 | S. cerevisiae deletion strains, locus YMR078C, strain ctf18, active compounds read low 0.999 | S. cerevisiae deletion strains, locus YMR125W, strain sto1, active compounds read low 0.989 | S. cerevisiae deletion strains, locus YMR129W, active compounds read low 0.998 | S. cerevisiae deletion strains, locus YMR205C, strain PFK2, active compounds read low 0.967 | S. cerevisiae deletion strains, locus YMR223W, strain ubp8, active compounds read low 0.996 | S. cerevisiae deletion strains, locus YMR231W, strain pep5, active compounds read low 0.992 | S. cerevisiae deletion strains, locus YMR263W, strain SAP30, active compounds read low 0.995 | S. cerevisiae deletion strains, locus YMR307W, strain GAS1, active compounds read low 1.09 | S. cerevisiae deletion strains, locus YNL067W, strain RPL9B, active compounds read low 1.01 | S. cerevisiae deletion strains, locus YNL071W, strain lat1, active compounds read low 0.993 | S. cerevisiae deletion strains, locus YNL128W, strain TEP1, active compounds read low 0.992 and 1.03 | S. cerevisiae deletion strains, locus YNL153C, strain GIM3, active compounds read low 1.01 | S. cerevisiae deletion strains, locus YNL175C, strain NOP13, active compounds read low 1.01 | S. cerevisiae deletion strains, locus YNL183C, strain NPR1, active compounds read low 0.986 | S. cerevisiae deletion strains, locus YNL197C, strain WHI3, active compounds read low 0.979 | S. cerevisiae deletion strains, locus YNL209W, strain ssb2, active compounds read low 1.01 | S. cerevisiae deletion strains, locus YNL224C, strain SQS1, active compounds read low 1.04 | S. cerevisiae deletion strains, locus YNL233W, strain BNI4, active compounds read low 1.01 | S. cerevisiae deletion strains, locus YNL248C, strain rpa49, active compounds read low 0.99 | S. cerevisiae deletion strains, locus YNL250W, strain rad50, active compounds read low 0.996 | S. cerevisiae deletion strains, locus YNL271C, strain bni1, active compounds read low 0.99 | S. cerevisiae deletion strains, locus YNL298W, strain CLA4, active compounds read low 0.988 | S. cerevisiae deletion strains, locus YNL307C, strain MCK1, active compounds read low 0.993 | S. cerevisiae deletion strains, locus YNL322C, strain KRE1 (second series), active compounds read low 0.986 | S. cerevisiae deletion strains, locus YNL322C, strain KRE1, active compounds read low 1 | S. cerevisiae deletion strains, locus YNR049C, strain mso1, active compounds read low 0.987 | S. cerevisiae deletion strains, locus YNR052C, strain pop2, active compounds read low 1 | S. cerevisiae deletion strains, locus YOL006C, strain TOP1, active compounds read low 0.884 | S. cerevisiae deletion strains, locus YOL012C, strain htz1 0.953 | S. cerevisiae deletion strains, locus YOL147C, strain pex11, active compounds read low 0.995 | S. cerevisiae deletion strains, locus YOR001W, strain rrp6, active compounds read low 0.985 | S. cerevisiae deletion strains, locus YOR061W, strain CKA2, active compounds read low 1.01 | S. cerevisiae deletion strains, locus YOR069W, strain VPS5, active compounds read low 0.998 | S. cerevisiae deletion strains, locus YOR070C, strain gyp1, active compounds read low 0.99 | S. cerevisiae deletion strains, locus YOR080W, strain dia2, active compounds read low 0.997 | S. cerevisiae deletion strains, locus YOR083W, strain WHI5 (second series), active compounds read low 0.908 | S. cerevisiae deletion strains, locus YOR083W, strain WHI5, active compounds read low 0.982 | S. cerevisiae deletion strains, locus YOR106W, strain vam3, active compounds read low 0.986 | S. cerevisiae deletion strains, locus YOR136W, strain idh2, active compounds read low 0.99 | S. cerevisiae deletion strains, locus YOR144C, strain elg1, active compounds read low 0.995 | S. cerevisiae deletion strains, locus YOR184W, strain ser1, active compounds read low 1 | S. cerevisiae deletion strains, locus YOR231W, strain MKK1, active compounds read low 1.02 | S. cerevisiae deletion strains, locus YOR265W, strain rbl2, active compounds read low 0.995 | S. cerevisiae deletion strains, locus YOR270C, strain vph1, active compounds read low 0.9 | S. cerevisiae deletion strains, locus YOR290C, strain snf2, active compounds read low 0.981 | S. cerevisiae deletion strains, locus YOR316C, strain cot1, active compounds read low 1 | S. cerevisiae deletion strains, locus YPL051W, strain arl3, active compounds read low 0.992 | S. cerevisiae deletion strains, locus YPL055C, strain LGE1, active compounds read low 1.02 and 1 | S. cerevisiae deletion strains, locus YPL078C, strain atp4, active compounds read low 0.983 | S. cerevisiae deletion strains, locus YPL106C, strain sse1, active compounds read low 0.971 | S. cerevisiae deletion strains, locus YPL240C, strain hsp82, active compounds read low 0.997 | S. cerevisiae deletion strains, locus YPL241C, strain CIN2, active compounds read low 1 | S. cerevisiae deletion strains, locus YPL256C, strain CLN2, active compounds read low 1.06 | S. cerevisiae deletion strains, locus YPR119W, strain clb2, active compounds read low 1 | S. cerevisiae deletion strains, locus YPR141C, strain kar3, active compounds read low 0.999 | S. cerevisiae deletion strains, locus YPR163C, strain tif3, active compounds read low 0.998 | S. cerevisiae deletion strains, locus YPR167C, strain met16, active compounds read low 0.992 | S. cerevisiae deletion strains, strain wtn01, active compounds read low 1.01 | S. cerevisiae strains, strain wild type, active compounds read low 0.998

— PubChem BioAssay AID1159580 (chemical genetic matrix, 2015)
